The whole screen tested about 420,000 compounds, of which about 50,000 (12%) were called active. Not shown: some 26% with an inconclusive outcome. Shown is part of a subset that was picked to be rich in actives. Unmarked numbers belong to inactive results. The call rests on the fitted dose curve; in most records, active means well fitted inhibition curve with a large enough effect; inconclusive means small, poorly fitted or top-dose-only effect; inactive means flat fitted curve, though single readings scatter.
Assay: qHTS for Inhibitors of human tyrosyl-DNA phosphodiesterase 1 (TDP1): qHTS in cells in presence of CPT; further: nearly all actives have a fitted effect of over 55% in size
Settings: chicken DT40 Tdp1-/-;hTDP1 cells + 20 nM CPT, ATP luminescence, 48 h; series mostly up to 46.2 µM; activity change, negative = growth inhibition: at the top concentration
Description: Human tyrosyl-DNA phosphodiesterase 1 (TDP1) is a novel repair gene, and we propose to use it as a new target for anticancer drug development. TDP1 is not an essential protein, but under treatment with topoisomerase I poison (camptothecin: CPT), TDP1 works as a critical factor for cell survival. To directly identify novel TDP1 inhibitors active in a cellular environment, we have knocked-out the Tdp1 gene in chicken DT40 cells (Tdp1-/-) and generated a complemented counterpart cells that contains a stable transfection of the human TDP1 gene (Tdp1-/-;hTDP1 cells). For the primary screen, Tdp1-/-;hTDP1 cells will be exposed to small molecules in the presence or absence of CPT, and their growth kinetics will be evaluated after 48 hours by measuring ATP activity. […] The hit compounds will then be evaluated in the presence or absence of CPT using Tdp1-/- cells. […] In tertiary assays, biochemical gel-based assays will be used to assess whether the hit compounds specifically target TDP1. To this end, we have screened this cell line against the MLSMR in two primary screens. In one screen we add CPT and in the other we screen in the absence of CPT; this AID represents the screen where CPT was present. NIH Chemical Genomics Center [NCGC] NIH Molecular Libraries Probe Centers Network [MLPCN] MLPCN Grant: MH095538 Assay Submitter (PI): Yves Pommier, NCI
DT40-hTDP1 cells with 20 nM Camptothecin (add 20 microL of 1 mM CPT stock in 1 L of cell culture medium) were dispensed at 400 cells/5microL/well in tissue culture treated 1536-well white wall/solid bottom assay plates (Greiner Bio-One North America, NC, U.S.A.) using a Multidrop Combi 8 channel dispenser (Thermo Fisher, Waltham, MA, USA). 23 nL compounds and controls were transferred using the pin tool (Kalypsys, San Diego, CA, USA) to the assay plates. The assay plates were then incubated at 37 masculineC for a minimum 48 hr. Three microL of Cell Titer Glo solution was added to the plates and incubated at RT in dark for 30 min. Luminescence was read using ViewLux (Perkin Elmer) with 1 sec exposure slow speed, high gain and 2x binning.
With `O=C(C1CCC1)N1CCN(c2ccccc2)CC1` the “activity change, negative = growth inhibition” value was -15.3%.
For `O=C(OCN1C(=O)c2ccccc2C1=O)/C(=C\c1ccco1)NC(=O)c1ccccc1`, the “activity change, negative = growth inhibition” value was 1.01%.
In the case of `CCOc1ccc(CCNC(=O)Nc2ccccc2)cc1OCC`, the “activity change, negative = growth inhibition” value is reported as -29.2%.
With `CCOc1ccccc1C(=O)NC1(C(F)(F)F)C(=O)Nc2c1c(=O)[nH]c(=O)n2-c1ccc(F)cc1` (configuration not stated) the “activity change, negative = growth inhibition” value was 6.4%.
`CC(C)c1cc(C(=O)N2CCOc3ccc(CN4CCC(Oc5cccnc5)CC4)cc3C2)n[nH]1` showed an activity change, negative = growth inhibition of -19.6% [at 9.04 µM].
With `C=CCn1c(SCC(=O)NC)nnc1C12CC3CC(CC(C3)C1)C2` the “activity change, negative = growth inhibition” value was -4.49%.
In the case of `COC(=O)c1ccc(C2CC(=O)Nc3cc(OC)c(OC)cc32)cc1` (configuration not stated), the “activity change, negative = growth inhibition” value is reported as -2.88%.
In the case of `O=C(CSc1nc2nccnc2c(=O)n1CCc1c[nH]c2ccccc12)Nc1ccccc1F`, the Potency is reported as 10.3 µM (active).
For `CC(C(=O)NCCc1ccc(S(N)(=O)=O)cc1)N1C(=O)CC(C)(C)Sc2ccccc21` (configuration not stated), the “activity change, negative = growth inhibition” value was 19.7%.
With `CCc1nnc(NC(=O)CSc2nc3ccccc3c(=O)n2CCCOC)s1` the “activity change, negative = growth inhibition” value was -8.33%.
For `CC(C)=CCN1CCN(Cc2cc3ccccc3[nH]2)CC1CCO` (configuration not stated), the “activity change, negative = growth inhibition” value was -6.87%.
For `O=C1CC[C@@H](C(=O)N2CSC[C@@H]2C(=O)Nc2ccc(C(F)(F)F)cc2)N1`, the “activity change, negative = growth inhibition” value was -1.13%.
With `O=C(Cn1cnc2c(cnn2-c2ccc(F)cc2)c1=O)NCCc1ccccc1` the “activity change, negative = growth inhibition” value was -16.9%.
For `O=C(COC(=O)CCc1nc2ccccc2c(=O)[nH]1)Nc1ccc(N2CCOCC2)cc1`, the “activity change, negative = growth inhibition” value was -14.7%.
For `O=c1[nH]c2ccc(S(=O)(=O)N3CCCC3)cc2[nH]1`, the “activity change, negative = growth inhibition” value was -16.4%.
With `Cn1c(=S)sc2ccc3ccccc3c21` the “activity change, negative = growth inhibition” value was -11.6%.
In the case of `CCN(CC)S(=O)(=O)c1ccc(OC(C)C)c(N)c1`, the “activity change, negative = growth inhibition” value is reported as -24.6%.
For `O=C(COc1ccccc1O)NC1CCCC1`, the “activity change, negative = growth inhibition” value was 11.9%.
With `COc1ccc(NC(=O)COC(=O)c2ccc(NS(=O)(=O)/C=C/c3ccccc3)cc2)cc1` the “activity change, negative = growth inhibition” value was 15.2%.
In the case of `COc1cc(C(C(=O)NC2CCCC2)N(Cc2ccccc2)C(=O)c2snc(C(N)=O)c2N)ccc1O` (configuration not stated), the “activity change, negative = growth inhibition” value is reported as -13.6%.
`O=C(CN1Cc2ccccc2OC(c2ccccc2)C1)N1CCCCC1c1cccnc1` (configuration not stated) gave an activity change, negative = growth inhibition of -0.761% [at 9.04 µM].
For `CSc1nc(Nc2ccc(F)cc2)cc(-c2ccccc2)n1`, the Potency was 14.6 µM (active).
For `COc1ccccc1-c1noc(CSc2nc(C)cc(=O)[nH]2)n1`, the “activity change, negative = growth inhibition” value was 8.99%.
For `COc1cccc(CNC(=O)C2CCC(CNS(=O)(=O)c3cccs3)CC2)c1` (configuration not stated), the “activity change, negative = growth inhibition” value was -7.39%.
For `Cc1cccc(N=Nc2c(O)[nH]c3ccc(F)cc23)c1`, the “activity change, negative = growth inhibition” value was -19.6%.
In the case of `O=C1/C(=C/c2ccc3c(c2)OCO3)CCC/C1=C\c1ccc2c(c1)OCO2`, the “activity change, negative = growth inhibition” value is reported as -23.1%.
In the case of `Cc1ccc(Cl)cc1NC(=O)CSc1nccn1C`, the “activity change, negative = growth inhibition” value is reported as -9.01%.
In the case of `CC(=O)N1Cc2cc(C(=O)NCc3cccc(F)c3)nc(-c3cccc(C4=CCCC4)c3)c2[C@H]1CCO`, the Potency is reported as 18.4 µM (active).
For `CN(CCC(=O)Nc1cc(S(=O)(=O)N(C)C)ccc1Cl)CC(=O)Nc1ccc(F)cc1`, the “activity change, negative = growth inhibition” value was 5.34%.
For `CCCN(CCC)C(=O)C(Cc1ccccc1)NS(=O)(=O)c1ccc2c(c1)c(=O)n(C)c(=O)n2C` (configuration not stated), the “activity change, negative = growth inhibition” value was -14%.
In the case of `O=C(CN1CCCCCC1)Nc1ccc(Br)cc1[N+](=O)[O-]`, the “activity change, negative = growth inhibition” value is reported as -2.9%.
For `COc1ccc(S(=O)(=O)NNC(=O)Nc2ccc(C)cc2)c(OC)c1`, the “activity change, negative = growth inhibition” value was -12.3%.
With `Cc1sc(C2C(C#N)=C(N)N(c3cccc(Cl)c3)C3=C2C(=O)CCC3)cc1CN1CCOCC1` (configuration not stated) the “activity change, negative = growth inhibition” value was -13.7%.
For `O=C(Cc1ccc(-n2c(=O)c3sccc3n(Cc3ccc(F)cc3)c2=O)cc1)NCc1ccco1`, the Potency was 16.4 µM (active).
For `Cc1ccc(CN2CCN(c3ncccn3)CC2)c(C)c1`, the “activity change, negative = growth inhibition” value was 27.8%.
For `Cc1ccc(CN(C)C[C@@H]2OCc3cnnn3CCCC(=O)N([C@@H](C)CO)C[C@H]2C)cc1`, the “activity change, negative = growth inhibition” value was -7.27%.
In the case of `COc1ccc(CCNC(=O)COC(=O)Cc2cccc(F)c2)cc1`, the “activity change, negative = growth inhibition” value is reported as 1.26%.
For `COC(=O)C1=C(Nc2ccc(OC)cc2)C=C(C)C(C(=O)OC)C1c1ccc(C)cc1` (configuration not stated), the Potency was 16.4 µM (active).
With `Cn1cc(C2OC(=O)c3ccccc32)c2ccccc21` (configuration not stated) the “activity change, negative = growth inhibition” value was -26.2%.
For `NNC(=O)c1ccc(Cl)cc1Cl`, the “activity change, negative = growth inhibition” value was 2.28%.
For `Cc1ccccc1NC(=O)c1ccccc1NS(=O)(=O)c1cccc2cccnc12`, the “activity change, negative = growth inhibition” value was 6.92%.
In the case of `COc1cccc(C(=O)CC(=O)C(=O)Nc2ccc([N+](=O)[O-])cc2C)c1`, the Potency is reported as 23.1 µM (active).
With `N#Cc1c(N)nc2c3c(sc(=N)c2c1N)NC(=O)CC3c1ccccc1Cl` (configuration not stated) the “activity change, negative = growth inhibition” value was -88.9%.
In the case of `CCn1c(=O)cc(SCC(=O)NCc2ccc3c(c2)OCO3)c2ccccc21`, the “activity change, negative = growth inhibition” value is reported as -32.1%.
For `COCCn1c(=O)c(CCc2ccccc2)nc2cnc(N3CCNCC3)nc21`, the “activity change, negative = growth inhibition” value was -6.9%.
For `C=CS(=O)c1sc(Cl)c(N2CCOCC2)c1[N+](=O)[O-]` (configuration not stated), the Potency was 0.731 µM (active).
For `COc1ccc(CNC(=O)C2CCN(S(=O)(=O)c3ccc(SC)cc3)CC2)cc1`, the “activity change, negative = growth inhibition” value was -19.3%.
For `Cc1cccc(Cc2c(C)nc3nc(SCc4ccccc4Cl)nn3c2C)c1`, the Potency was 23.1 µM (active).
With `CC(=O)NCC(=O)N(C)C(C(=O)Nc1ccc2c(c1)OCCO2)c1ccccc1` (configuration not stated) the “activity change, negative = growth inhibition” value was -4.03%.
For `CCCCNC(=O)c1ccc(-n2c(=S)[nH]c3ccccc3c2=O)cc1`, the “activity change, negative = growth inhibition” value was -3.14%.
For `Cc1ccc(S(=O)(=O)N2CCCC2C(=O)NCc2ccco2)cc1` (configuration not stated), the “activity change, negative = growth inhibition” value was -23.3%.
For `COc1cc2ccc(C(C)=O)c(O)c2cc1OC`, the “activity change, negative = growth inhibition” value was 9.28%.

— PubChem BioAssay AID686979 (National Center for Advancing Translational Sciences (NCATS), 2013)
On the % scale 0 is the no-effect control and ±100 the full control effect; potency means the concentration at half of the fitted maximal effect.
